# Experimental data as given in ChEMBL document CHEMBL2218924, “A broad activity screen in support of a chemogenomic map for kinase signalling research and drug discovery” (Biochem J, 2013).
# Legend:
# [1] = target: Tyrosine-protein kinase SYK (Homo sapiens) (UniProt P43405); settings: at 10 µM
# [2] = target: T1, Mitogen-activated protein kinase kinase kinase 7 (Homo sapiens) (UniProt O43318); settings: at 1 µM
# T1 sequence (whole entry): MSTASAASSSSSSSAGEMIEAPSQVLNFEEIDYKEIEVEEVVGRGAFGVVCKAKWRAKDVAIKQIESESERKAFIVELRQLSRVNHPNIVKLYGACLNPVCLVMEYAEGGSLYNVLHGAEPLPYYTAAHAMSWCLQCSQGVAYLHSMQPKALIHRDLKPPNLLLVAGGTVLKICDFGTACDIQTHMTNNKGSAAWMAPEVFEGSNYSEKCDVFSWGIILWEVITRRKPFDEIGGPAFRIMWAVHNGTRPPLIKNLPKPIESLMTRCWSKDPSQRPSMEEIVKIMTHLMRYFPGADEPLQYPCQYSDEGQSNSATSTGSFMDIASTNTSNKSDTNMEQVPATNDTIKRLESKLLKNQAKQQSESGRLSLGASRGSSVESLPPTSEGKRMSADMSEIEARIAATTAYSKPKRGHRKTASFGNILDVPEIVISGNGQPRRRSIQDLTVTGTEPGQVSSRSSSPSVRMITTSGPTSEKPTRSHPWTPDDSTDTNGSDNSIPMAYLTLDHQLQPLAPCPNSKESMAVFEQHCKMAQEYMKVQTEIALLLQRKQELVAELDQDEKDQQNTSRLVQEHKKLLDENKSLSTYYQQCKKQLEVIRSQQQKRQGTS
# [3] = target: T1, Mitogen-activated protein kinase kinase kinase 7 (Homo sapiens); settings: at 10 µM
# [4] = target: T2, Serine/threonine-protein kinase TAO1 (Homo sapiens) (UniProt Q7L7X3); settings: at 10 µM
# T2 sequence (whole entry): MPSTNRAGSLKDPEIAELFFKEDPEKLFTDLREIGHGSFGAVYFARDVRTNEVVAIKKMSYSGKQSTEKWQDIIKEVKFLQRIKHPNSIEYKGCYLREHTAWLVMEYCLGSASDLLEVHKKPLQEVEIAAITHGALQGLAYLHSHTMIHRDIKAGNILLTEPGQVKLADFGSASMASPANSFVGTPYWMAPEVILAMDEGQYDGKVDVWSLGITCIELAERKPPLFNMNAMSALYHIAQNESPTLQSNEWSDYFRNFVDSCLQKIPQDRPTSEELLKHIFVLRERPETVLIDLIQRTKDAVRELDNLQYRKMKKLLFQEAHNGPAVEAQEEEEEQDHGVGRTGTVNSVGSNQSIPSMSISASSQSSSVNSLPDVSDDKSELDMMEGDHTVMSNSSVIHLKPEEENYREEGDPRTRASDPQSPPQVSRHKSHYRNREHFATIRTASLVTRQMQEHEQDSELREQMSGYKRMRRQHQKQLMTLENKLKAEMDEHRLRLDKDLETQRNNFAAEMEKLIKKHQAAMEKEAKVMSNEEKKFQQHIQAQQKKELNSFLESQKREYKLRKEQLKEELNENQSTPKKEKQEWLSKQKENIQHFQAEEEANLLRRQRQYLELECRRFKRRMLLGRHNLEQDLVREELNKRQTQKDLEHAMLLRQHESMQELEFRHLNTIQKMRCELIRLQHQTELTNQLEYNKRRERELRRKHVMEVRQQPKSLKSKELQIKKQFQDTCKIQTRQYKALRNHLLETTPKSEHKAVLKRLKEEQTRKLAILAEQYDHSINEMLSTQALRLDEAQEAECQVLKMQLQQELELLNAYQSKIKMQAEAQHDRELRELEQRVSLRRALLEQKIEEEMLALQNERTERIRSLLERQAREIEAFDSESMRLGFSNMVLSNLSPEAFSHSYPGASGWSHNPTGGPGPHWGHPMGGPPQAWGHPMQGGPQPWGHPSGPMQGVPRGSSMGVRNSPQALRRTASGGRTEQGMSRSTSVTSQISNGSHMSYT
# [5] = target: T3, Serine/threonine-protein kinase TAO2 (Homo sapiens) (UniProt Q9UL54); settings: at 1 µM
# T3 sequence (whole entry): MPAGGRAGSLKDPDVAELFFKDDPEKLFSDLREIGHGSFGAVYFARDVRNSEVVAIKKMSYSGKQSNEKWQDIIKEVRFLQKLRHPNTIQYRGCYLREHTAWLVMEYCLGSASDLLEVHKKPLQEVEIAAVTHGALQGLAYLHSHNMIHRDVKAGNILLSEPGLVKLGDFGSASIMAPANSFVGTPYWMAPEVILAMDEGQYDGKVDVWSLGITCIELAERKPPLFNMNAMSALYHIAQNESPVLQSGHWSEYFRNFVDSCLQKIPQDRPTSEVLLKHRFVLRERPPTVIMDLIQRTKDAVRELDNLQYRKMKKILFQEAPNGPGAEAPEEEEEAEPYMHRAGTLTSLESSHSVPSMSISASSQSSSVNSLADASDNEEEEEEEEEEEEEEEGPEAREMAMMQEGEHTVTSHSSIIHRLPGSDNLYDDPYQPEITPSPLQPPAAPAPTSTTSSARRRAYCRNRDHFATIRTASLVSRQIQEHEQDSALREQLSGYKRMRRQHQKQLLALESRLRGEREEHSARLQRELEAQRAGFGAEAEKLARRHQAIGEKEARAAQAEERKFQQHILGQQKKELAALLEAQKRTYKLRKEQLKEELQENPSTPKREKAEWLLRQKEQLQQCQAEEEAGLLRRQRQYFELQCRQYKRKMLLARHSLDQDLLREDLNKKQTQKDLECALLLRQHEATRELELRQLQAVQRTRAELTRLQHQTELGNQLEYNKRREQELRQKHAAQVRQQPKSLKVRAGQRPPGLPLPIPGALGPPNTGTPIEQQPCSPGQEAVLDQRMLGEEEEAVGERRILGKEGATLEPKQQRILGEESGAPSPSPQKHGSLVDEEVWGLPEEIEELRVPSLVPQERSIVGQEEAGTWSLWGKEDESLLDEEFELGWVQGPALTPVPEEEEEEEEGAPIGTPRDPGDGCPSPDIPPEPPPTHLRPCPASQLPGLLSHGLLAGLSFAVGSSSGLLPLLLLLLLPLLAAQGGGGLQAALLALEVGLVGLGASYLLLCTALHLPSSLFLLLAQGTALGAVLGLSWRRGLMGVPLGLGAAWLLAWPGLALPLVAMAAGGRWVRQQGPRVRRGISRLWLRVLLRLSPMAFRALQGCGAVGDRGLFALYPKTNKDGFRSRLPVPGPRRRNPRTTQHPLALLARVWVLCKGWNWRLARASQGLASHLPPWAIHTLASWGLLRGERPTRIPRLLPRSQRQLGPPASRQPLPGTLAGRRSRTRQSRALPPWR
# [6] = target: T3, Serine/threonine-protein kinase TAO2 (Homo sapiens); settings: at 10 µM
# [7] = target: T4, Serine/threonine-protein kinase TAO3 (Homo sapiens) (UniProt Q9H2K8); settings: at 1 µM
# T4 sequence (whole entry): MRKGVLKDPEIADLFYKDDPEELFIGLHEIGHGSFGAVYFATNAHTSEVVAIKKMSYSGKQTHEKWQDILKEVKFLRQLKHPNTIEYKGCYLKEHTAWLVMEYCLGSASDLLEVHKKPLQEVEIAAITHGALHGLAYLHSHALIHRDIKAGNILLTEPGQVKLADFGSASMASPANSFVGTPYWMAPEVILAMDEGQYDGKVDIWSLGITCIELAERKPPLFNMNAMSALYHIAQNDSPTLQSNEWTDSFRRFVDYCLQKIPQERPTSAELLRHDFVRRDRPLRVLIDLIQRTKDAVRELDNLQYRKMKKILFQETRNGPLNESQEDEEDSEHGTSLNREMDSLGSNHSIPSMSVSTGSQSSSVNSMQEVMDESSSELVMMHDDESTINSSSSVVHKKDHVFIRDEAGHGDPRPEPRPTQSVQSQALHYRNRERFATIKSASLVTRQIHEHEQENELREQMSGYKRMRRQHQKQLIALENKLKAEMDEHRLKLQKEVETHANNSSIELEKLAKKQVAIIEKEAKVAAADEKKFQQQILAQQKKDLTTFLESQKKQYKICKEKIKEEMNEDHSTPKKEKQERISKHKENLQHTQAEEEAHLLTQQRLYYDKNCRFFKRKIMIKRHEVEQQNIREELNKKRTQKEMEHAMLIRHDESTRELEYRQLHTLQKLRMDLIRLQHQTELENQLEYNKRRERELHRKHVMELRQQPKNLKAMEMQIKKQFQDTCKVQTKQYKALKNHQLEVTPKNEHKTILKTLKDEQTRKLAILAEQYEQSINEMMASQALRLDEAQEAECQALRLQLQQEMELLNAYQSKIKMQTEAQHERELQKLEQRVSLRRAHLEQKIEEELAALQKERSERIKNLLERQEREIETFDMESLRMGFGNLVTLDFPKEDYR
# [8] = target: T4, Serine/threonine-protein kinase TAO3 (Homo sapiens); settings: at 10 µM
# [9] = target: T5, Serine/threonine-protein kinase TBK1 (Homo sapiens) (UniProt Q9UHD2); settings: at 1 µM
# T5 sequence (whole entry): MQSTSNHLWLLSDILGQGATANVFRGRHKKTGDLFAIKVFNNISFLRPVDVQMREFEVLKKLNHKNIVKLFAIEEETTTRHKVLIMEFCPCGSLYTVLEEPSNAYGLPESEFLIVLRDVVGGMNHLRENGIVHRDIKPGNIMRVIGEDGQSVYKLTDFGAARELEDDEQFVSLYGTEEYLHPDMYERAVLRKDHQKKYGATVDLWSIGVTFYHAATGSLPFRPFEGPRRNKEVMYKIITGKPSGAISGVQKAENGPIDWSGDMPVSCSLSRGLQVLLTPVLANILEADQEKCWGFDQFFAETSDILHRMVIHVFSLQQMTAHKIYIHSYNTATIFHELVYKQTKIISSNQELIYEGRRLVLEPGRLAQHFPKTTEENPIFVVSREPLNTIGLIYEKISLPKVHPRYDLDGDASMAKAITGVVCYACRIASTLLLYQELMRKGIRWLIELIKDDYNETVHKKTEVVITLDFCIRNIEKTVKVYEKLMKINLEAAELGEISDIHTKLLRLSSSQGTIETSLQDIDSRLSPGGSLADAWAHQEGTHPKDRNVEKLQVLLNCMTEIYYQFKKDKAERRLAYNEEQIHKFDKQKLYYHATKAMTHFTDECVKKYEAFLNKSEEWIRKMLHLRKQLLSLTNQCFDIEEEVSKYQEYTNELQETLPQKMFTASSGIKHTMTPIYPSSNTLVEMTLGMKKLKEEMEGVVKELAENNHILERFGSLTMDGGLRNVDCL
smiles,measurement,setting,value
Cn1cnc2cc3c(Nc4cccc(Br)c4)ncnc3cc21,residual activity,[1],86%
same,residual activity,[2],98%
same,residual activity,[3],106%
same,residual activity,[4],73%
same,residual activity,[5],98%
same,residual activity,[6],98%
same,residual activity,[7],94%
same,residual activity,[8],93%
same,residual activity,[9],83%
